Screening data deposited in PubChem BioAssay by National Center for Advancing Translational Sciences (NCATS).
Hits are enriched below; roughly 4.6% of the tested compounds scored in any of these assays.
TRHR ag – qHTS for Small Molecule Agonists and Allosteric Enhancers of Human TRH Receptor: Primary Screen for Agonists; AID 493084, 2011; TRHR cells, calcium flux fluo-8, FDSS agonist mode; 360,000 compounds, 0.18% hits; activation, % at 2 µM; further: 0% is about no effect
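Read-out: compound-evoked intracellular calcium rise in TRHR cells, fluo-8 dye, kinetic FDSS fluorescence at 1 s/cycle following a 10-cycle baseline. Cells cultured overnight before dye loading (30 min–1.5 h, RT).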
D1 potentiator – Potentiators of Human D1 Dopamine Receptor: qHTS | D(1A) dopamine receptor (Homo sapiens), P21728 | HEK293 TREx D1 cells, calcium flux, dopamine EC20 potentiation | potentiation, % at 10 µM | 360,000 compounds, 0.036% hits | AID 504651, 2011; in the data active means potentiation above about 30%; further: 0% is about no effect
Target sequence (P21728 whole entry, looked up): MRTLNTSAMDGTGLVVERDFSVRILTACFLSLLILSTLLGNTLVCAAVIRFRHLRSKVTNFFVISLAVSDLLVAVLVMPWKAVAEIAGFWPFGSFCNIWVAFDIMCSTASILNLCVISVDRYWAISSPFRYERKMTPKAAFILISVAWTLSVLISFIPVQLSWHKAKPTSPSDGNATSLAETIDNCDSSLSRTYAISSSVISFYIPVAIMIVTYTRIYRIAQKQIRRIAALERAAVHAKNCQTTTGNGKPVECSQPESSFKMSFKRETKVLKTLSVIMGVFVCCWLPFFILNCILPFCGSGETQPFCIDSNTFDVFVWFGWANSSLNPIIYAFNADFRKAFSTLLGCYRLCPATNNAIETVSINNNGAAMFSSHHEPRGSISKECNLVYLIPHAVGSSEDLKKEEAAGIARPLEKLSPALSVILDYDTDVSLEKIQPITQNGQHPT
TRHR enhancer – qHTS for Small Molecule Agonists and Allosteric Enhancers of Human TRH Receptor: Primary Screen for Enhancers; Thyrotropin-releasing hormone receptor (Homo sapiens), P34981; TRHR cells, fluo-8 calcium fluorescence, EC20 TRH enhancement; enhancement, % at 2 µM; 360,000 compounds, 0.66% hits; AID 493056, 2011; in the data active means enhancement above about 30%; further: 0% is about no effect
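Enhancer read-out: after compound pinning and an initial kinetic agonist-mode read, an EC20 of TRH (10 nM final) was injected and fluo-8 calcium signal (Ex 480/Em 530) followed at 1 s/cycle for 100 cycles in TRHR-expressing cells.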
D1 antag – Antagonist of Human D 1 Dopamine Receptor: qHTS; D(1A) dopamine receptor (Homo sapiens), P21728; HEK293 TREx D1 cells, calcium flux, dopamine EC80; active compounds read low; activity change, negative = inhibition, % at 10 µM; 360,000 compounds, 3.2% hits; in the data active means activity change below about -30%; further: on the % scale 0 is the no-effect control and ±100 the full control effect
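HEK293 T-REx cells expressing inducible, force-coupled D1 receptor; no-wash Ca dye, 30–90 min RT. Cmpd → 180 s read at 1 Hz → EC80 DA → 180 s read.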
D1 agonist – Allosteric Agonists of the Human D1 Dopamine Receptor: qHTS; HEK293 T-REx D1 cells, calcium flux, agonist mode; D(1A) dopamine receptor (Homo sapiens), P21728; 360,000 compounds, 1% hits; activation, % at 2 µM; further: 0% is about no effect
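Tetracycline-induced HEK293 TREx D1 cells, force-coupled to calcium signalling, were dye-loaded with a no-wash calcium kit. Compound was pin-added after a 10 s baseline. Fluorescence was read kinetically at 1 cycle/s for 180 s, with calcium rises flagged as agonism.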
Numbers without * were called inactive; ! = repeats disagree. Unless noted, no stated cut-off is given here; in the data, active means activation above about 30%; inactive means the rest.

SMILES | TRHR ag | D1 potentiator | TRHR enhancer | D1 antag | D1 agonist
CCOc1ccc(CN(C)c2ccc(S(=O)(=O)N3CCN(C)CC3)cc2[N+](=O)[O-])cc1OC | 3 | -6 | -8 | -45* | 27
Cc1cccc(NC(=O)CCCCCN2C(=O)c3ccccc3C2=O)n1 | -1 | -3 | -2 | -10 | 5
CCN1CCN(C(=O)c2ccc3c(c2)N(Cc2ccccc2)C(=O)c2ccccc2S3(=O)=O)CC1 | 0 | -6 | -3 | 9 | 5
CC(C)NC(=O)c1ccc(-c2cc(C(F)(F)F)ccc2Cl)o1 | -2 | -5 | 0 | -22 | 3
O=C(Oc1ccc(O)cc1)C12CC3CC(CC(C3)C1)C2 | 9 | 21 | -3 | -8 | 41*
CC(=O)Nc1sc2c(c1-c1nc3ccccc3s1)CCN(C(C)C)C2 | 130* | 9 | -4 | -13 | 74*
Cc1cc(C)nc(NC(=O)c2c(-c3c(Cl)cccc3Cl)noc2C)n1 | 0 | -4 | 15 | 13 | -1
O=C(Nc1cccc(Cl)c1N1CCOCC1)c1cc([N+](=O)[O-])ccc1N1CCOCC1 | -2 | -1 | 8 | 21 | 1
Cn1c(SCC(=O)Nc2ccc(F)cc2)nnc1C1CC1 | 1 | -6 | -4 | -1 | 1
Cc1ccc2[nH]c(-c3ccccc3)cc(=O)c2c1 | 0 | -5 | -2 | -18 | -1
CC(=O)c1ccc(N2CCN(S(=O)(=O)c3ccc4c(c3)C(C)(C)C(=O)N4)CC2)cc1 | 0 | -1 | 18 | -8 | 4
COc1cc(/C=C2\SC(=Nc3ccccc3)NC2=O)cc(Cl)c1O | 150* | -2 | 20 | 5 | 157*
CCOc1ccc(C(=O)N2CCCC(c3nc(-c4ccc(C)o4)no3)C2)cc1 (stereo unspecified) | 0 | -6 | 0 | 10 | 0
S=c1[nH]nc(-c2ccc3ccccc3n2)n1-c1cc(Cl)cc(Cl)c1 | -1 | -11 | -2 | -26 | 41*
COc1cccc(OC)c1OCC(O)CN1CCN(c2ccccc2F)CC1 (stereo unspecified) | -1 | -6 | 2 | -18 | 4
CC(=O)Nc1ccc(NC(=O)c2cccc(Oc3ccccc3)c2)cc1 | 0 | -5 | 2 | 1 | 2
COc1ccc(S(=O)(=O)N2CCC3(CC2)OCCN3S(=O)(=O)c2cccs2)cc1OC | 0 | -1 | 7 | -5 | 17
O=C1COc2ccc(S(=O)(=O)N3CCN(c4cccc(Cl)c4)CC3)cc2N1 | 0 | -6 | 2 | 1 | 5
CCn1c(SCC(=O)NC(=O)NC(C)(C)C)nc2ccccc21 | 0 | -5 | -1 | -4 | 1
OC(CN1CCN(c2cccc(Cl)c2)CC1)C(c1ccccc1)c1ccccc1 (stereo unspecified) | 1 | -6 | 15 | -13 | 1
CN1CCCC(CC2Oc3ccccc3Sc3ccccc32)C1 (stereo unspecified) | 2 | -12 | 8 | -74* | 49*
O=C(c1ccc(N2CCCC2=O)cc1)N1CCN(c2ccccc2Cl)CC1 | 0 | -11 | 4 | -49* | 1
CCCCC(CC)C(=O)NCCc1ccc(S(N)(=O)=O)cc1 (stereo unspecified) | -1 | -3 | 12 | -4 | 1
CC1=NN2C(=N)/C(=C\c3cc(C)n(-c4ccccc4)c3C)C(=O)N=C2S1 | -1 | -8 | -7 | -1 | 4
O=S(=O)(c1ccc(F)cc1)N1CCN(C(=S)NCc2ccccc2)CC1 | 1 | -4 | 5 | -31* | 4
SMILES | TRHR ag | D1 potentiator | TRHR enhancer | D1 antag | D1 agonist
Cc1ccc(-c2cn3cccc(C)c3n2)cc1 | -2 | 3 | 3 | -4 | 2
COc1cc(CNc2ccc(O)cc2)cc(Br)c1OCc1ccccc1F | -2 | -4 | 1 | -16 | 0
CCN(CC)c1ccc2cc(-c3nc(-c4ccc(Cl)cc4Cl)cs3)c(=O)oc2c1 | 22 | -2 | 0 | 22 | 119*
CCN(CC(=O)Nc1cc(OC)ccc1OC)Cc1nc2ccccc2c(=O)[nH]1 | 0 | -3 | 5 | -39* | 1
CS(=O)(=O)NCCCc1ccccc1 | 0 | 3 | 3 | 1 | 0
CN(C)/C(=N\O)c1c(Cl)cccc1Cl | 0 | -1 | 10 | -3 | 3
CN(C)c1ccc(C(=O)Nc2nnc(-c3ccc(Cl)cc3)o2)cc1 | 0 | -5 | -1 | -19 | 3
Cc1cc(C(=S)N2CCOCC2)c(C)n1-c1ccc(Cl)cc1 | 1 | -3 | 5 | -31* | 5
Cc1cccc(OCc2nnc(SCC(=O)Nc3cccc(C(=O)N4CCOCC4)c3)n2C)c1C | 0 | -2 | 4 | -42* | 2
C=CCOC(=O)C1=C(C)NC(SC)=C(C#N)C1c1cccs1 (stereo unspecified) | -1 | -6 | -10 | -20 | 0
CC(=O)c1ccc(N2CCN(S(=O)(=O)c3ccc4ccccc4c3)CC2)cc1 | 0 | 4 | -1 | -35* | 0
O=C(COc1ccccc1)Nc1ccc([N+](=O)[O-])cc1 | 1 | -8 | 3 | -82* | 14
Cc1cc(O)c(C(=O)c2cnc3c(c2)COc2ccccc2-3)cc1Cl | -1 | -1 | 35* | 2 | 0
Cc1ccc2nc(Cl)c(CNCc3ccccc3)cc2c1 | 0 | 5 | 27 | -35* | 4
CCC(C)[C@H](NC(=O)[C@@H]1CSC2c3ccccc3C(=O)N21)C(=O)NCC1CCCO1 (stereo partly specified) | 0 | 2 | 3 | 7 | 1
O=C(Cc1cccc(F)c1)N1CCCC(CO)(Cc2ccc(F)cc2F)C1 (stereo unspecified) | 1 | -3 | -2 | 31 | -1
Cc1ccc(NC(=S)NC2CCSc3ccccc32)cc1 (stereo unspecified) | -1 | -6 | 13 | -38* | 23
COc1cccc(OC(=O)c2cc3ccccc3oc2=O)c1 | 0 | -2 | -2 | -30* | 5
CCCC(=O)Nc1ccc(S(=O)(=O)N2CCC(c3nc4ccccc4[nH]3)CC2)cc1 | 1 | -5 | -4 | -8 | 6
Cc1nn(-c2ccccc2)c(Cl)c1CN(C(=O)CCl)c1ccc(Cl)cc1 | -1 | -8 | -18 | -57* | 2
